Screen size: about 360,000 compounds; about 230 (0.064%) were called active. Rule as the data show it: active = activity above about 50% (passing the limit was not always enough); inconclusive = no clear call, values can overlap the other calls. Only a selection was taken, and actives are over-represented in it overall.
These compounds were tested on DNA topoisomerase I (Yersinia pestis CO92) (assay: Yersinia pestis topoisomerase I inhibitors, primary screen, biochemical, cleavage product accumulation, plate reader, single point (AID 504884)). Conditions: Y. pestis Topo-I cleavage product accumulation, at 10 µM, active compounds read high.

| SMILES | activity |
| --- | --- |
| CCc1ccccc1NC(=O)CCOc1ccccc1 | 2.54% (inactive) |
| CCc1ccc(C(=O)OCC(=O)NCC(F)(F)F)cc1 | 7.38% (inactive) |
| Cc1cccc(N2CCN(C(=O)COCc3cc(-c4ccc5c(c4)OCO5)on3)CC2)c1C | 38.3% (inactive) |
| CCOc1ccc(NC(=O)CN(C)C(=O)Cn2c(=O)cnc3ccccc32)cc1OCC | 1.46% (inactive) |
| CCOC(=O)c1cn(Cc2cccc(C)c2)nn1 | -1.57% (inactive) |
| O=C(CSc1nc2cc3c(cc2c(=O)n1CCC1=CCCCC1)OCO3)NCc1ccco1 | -0.243% (inactive) |
| COc1ccc(CN2CCNC(=O)C2CC(=O)NCc2cn[nH]c2-c2ccccc2)c(F)c1 (stereo unspecified) | 14.5% (inactive) |
| O=C(Cc1ccccc1F)NC1CCSc2ccccc21 (stereo unspecified) | 5.76% (inactive) |
| CCCn1c(SCC(=O)c2ccc3c(c2)OCCO3)nnc1C(C)C | 9.18% (inactive) |
| N#Cc1ccc(/C=C2\CCn3c2nc2cc(C(=O)O)ccc2c3=O)cc1 | 5.43% (inactive) |
| Cc1ccc(S(=O)(=O)NCC(=O)N2CCOCCOCCOCCOCC2)cc1 | 5.8% (inactive) |
| Cc1ccc(CNC(=O)CCS(=O)(=O)c2ccc3c(c2)CC(C)N3C(=O)C2CC2)o1 (stereo unspecified) | 7.23% (inactive) |
| CN1C(C)(C)CC(NC(=O)CCC(=O)NC2CC(C)(C)N(C)C(C)(C)C2)CC1(C)C | -3.64% (inactive) |
| COc1ccc(N=C2C=CC(=O)O2)cc1 | 1.67% (inactive) |
| COc1ccc(N(Cc2cc3ccc(C)cc3[nH]c2=O)S(=O)(=O)c2ccccc2)cc1 | 29.4% (inactive) |
| CC(C)CCNC(=O)C(C)N(C(=O)Cn1nnc(-c2ccc(F)cc2)n1)C1CCCC1 (stereo unspecified) | 21.2% (inactive) |
| COc1ccc(-n2nc(C(=O)NCC(=O)Nc3cccc(C)n3)c3ccccc3c2=O)cc1 | 15.2% (inactive) |
| COC(=O)[C@H]1C[C@H](OC(=O)NCc2ccccc2)[C@@]2(O)CN(S(=O)(=O)c3ccc(C)cc3)CC2[C@H]1C(=O)OC (stereo partly specified) | 7.34% (inactive) |
| CCCCCN(C(=O)CCC(=O)OCCOc1ccc(OC)cc1)c1c(N)n(CCCC)c(=O)[nH]c1=O | 20.2% (inactive) |
| O=S(=O)(c1ccc(-c2ccno2)s1)N1CCCCC1 | 0.748% (inactive) |
| COc1cc(C(=O)OCc2cc(=O)n3ccsc3n2)ccc1OC(C)C | 1.94% (inactive) |

| SMILES | activity |
| --- | --- |
| CCC1(C)NC(=O)N(CC(=O)N2CCN(c3cccc(Cl)c3)CC2)C1=O (stereo unspecified) | 2.38% (inactive) |
| O=C(O)c1cc(S(=O)(=O)NC2CCCc3ccccc32)ccc1O (stereo unspecified) | -3.28% (inactive) |
| C[C@H]1CCC(=O)N([C@H](CSc2ccccc2)Cc2ccccc2)CC1 | 59.9% (active) |
| CCOc1ccc(S(=O)(=O)N2CCCCC2)cc1NC(=O)CN1CCCC1c1cccs1 (stereo unspecified) | 9.92% (inactive) |
| CC(=O)Nc1ccc(SC[C@H](Cc2ccccc2)N2CC[C@@H](C)CCC2=O)cc1 | 25.8% (inactive) |
| Cc1cc(C)c(C2C3=C(Nc4c2c(C)nn4-c2ccccn2)c2ccccc2C3=O)c(C)c1 (stereo unspecified) | 0.572% (inactive) |
| CC(C(=O)NC1CCCCC1)N1C(=O)c2cccc3cccc1c23 (stereo unspecified) | 10.7% (inactive) |
| CCOC(=O)c1[nH]cnc1C(=O)NC1CCCCC1 | -3.43% (inactive) |
| NC(Cc1ccc(F)cc1)c1csc(Nc2nncc3ccccc23)n1 (stereo unspecified) | -11.6% (inactive) |
| CS(=O)(=O)c1sc(C(=O)NC(=S)Nc2ccc(OC(F)(F)F)cc2)c2c1C=CCC2 | 6.39% (inactive) |
| CC1CCCC(C)N1/N=C/c1ccccc1OC(F)F (stereo unspecified) | -8.42% (inactive) |
| O=C(CSc1ncnc2c1oc1ccccc12)NC1CCCC1 | 2.5% (inactive) |
| CC1CCN(S(=O)(=O)c2ccc(NC(=O)C3CC(=O)N(c4ccccc4)C3)cc2)CC1 (stereo unspecified) | 71.3% (active) |
| CN(C)C(=O)CCc1ccc2c3c([nH]c2c1)[C@]1(C)[C@@H](C(=O)N2CCOCC2)C[C@H](CC(=O)NCCc2ccccn2)C(=O)N1CC3 | 4.43% (inactive) |
| CN(C)C(CNC(=O)c1ccc(S(=O)(=O)NCc2ccco2)cc1)c1ccccc1 (stereo unspecified) | 2.31% (inactive) |
| CC1CCc2sc(C(=O)NCC(c3ccco3)N3CCCCC3)cc2C1 (stereo unspecified) | -2.82% (inactive) |
| O=C(CN1CCC(NC(=O)C2CC2)CC1)Nc1ccccc1[N+](=O)[O-] | 2.07% (inactive) |
| CCOC(=O)/C=C/C(=O)OCC(=O)NC(c1ccccc1)c1ccccc1 | 7.5% (inactive) |
| CN(C)/C=C(/C(=O)c1ccccc1Cl)S(C)(=O)=O | 3.93% (inactive) |
| CC1(Oc2ccccc2-c2ccno2)CCN(Cc2ccc(-c3ccccc3)o2)C1 (stereo unspecified) | 24% (inactive) |
| COc1ccc(OC)c(CN2CCN(C(=O)CNC(=O)c3cc(C)cc(C)c3)CC2)c1 | 9.4% (inactive) |

| SMILES | activity |
| --- | --- |
| Cc1ccc(N2C(=O)CC(NCc3ccc4c(c3)OCO4)C2=O)cc1Cl (stereo unspecified) | 4.73% (inactive) |
| CCOc1ccccc1OCC(=O)Nc1ccccc1C(=O)NC1CC1 | -3.16% (inactive) |
| CCn1ncc(C2=NOC(C(=O)Nc3ccccc3C(=O)OC)C2)c1C (stereo unspecified) | 16.1% (inactive) |
| Cc1c(NC(=O)C(C)OC(=O)c2c3c(nc4ccccc24)CCC(C)C3)c(=O)n(-c2ccccc2)n1C (stereo unspecified) | 3.41% (inactive) |
| C[N+]1(CCNC(=O)/C=N/O)CCCCC1 | 3.78% (inactive) |
| C[C@H](CO)N1C[C@H](C)[C@@H](CN(C)Cc2ccc(-c3ccccc3)cc2)Oc2ccc(NC(=O)Cn3cnnn3)cc2C1=O | 22.5% (inactive) |
| O=C(Nc1ccc(S(=O)(=O)N2CCCCC2)cc1)C1CC(=O)N(c2ccc(F)cc2)C1 (stereo unspecified) | 12.1% (inactive) |
| Cc1ccn(CC(=O)NC2CCCN(Cc3ccccc3F)C2)n1 (stereo unspecified) | -8.15% (inactive) |
| COc1cc(NC(=O)C2=C(C)OCCS2)c(Cl)cc1C(=O)NCCN1CCN(C)CC1 | -0.826% (inactive) |
| CCOC(=O)Cn1c(=O)n(Cc2ccc(OC)cc2)c(=O)c2cccnc21 | 9.56% (inactive) |
| Cc1cc(SCC(=O)NCCN2C(=O)CSC2=O)nc2ccccc12 | 2.72% (inactive) |
| CC1(C)c2[nH]c3ccccc3c2C[C@H]2C(=O)N(N)CC(=O)N21 | -8.39% (inactive) |
| CN(C)C(=O)N=NC(=O)N(C)C | -8.5% (inactive) |
| Cc1cccn2c(CN(C)C3CCCc4ccccc43)c(C(=O)N3CCOCC3)nc12 (stereo unspecified) | 42.2% (inactive) |
| CC(C)(C)N(Cc1ccccc1)C(=O)COC(=O)CCc1c[nH]c2ccccc12 | 1.59% (inactive) |
| c1cc2c(cc1C1OCC3C(c4ccc5c(c4)OCO5)OCC13)OCO2 (stereo unspecified) | 21.1% (inactive) |
| c1ccc2cc(CCCc3cc4ccccc4cn3)ncc2c1 | 54.9% (active) |
| CCc1cc(-c2n[nH]c(=S)n2CC(C)C)cs1 | 7.56% (inactive) |
| CSc1ccc(S(=O)(=O)N2CCC(C(=O)NCCc3ccccc3)CC2)cc1 | 3.52% (inactive) |
